Assay results reported in PubChem BioAssay (NCI).
This is part of a sample that, as a whole, favours compounds with a hit. Of some 83,000 tested, about 20% had one in any assay.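 Results are percent growth after 48 hours of single-concentration exposure. 100 means growth as in untreated cells, lower positive values show inhibition; negative values down to -100 show cell death.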 Activity calls are given as the source filed them. How the source made its calls: active means growth percent below 10; inactive means the rest.

Tests used:
Assay in all cases: NCI-60 one-dose screen, 48 h (100 = growth as untreated, 0 = no growth, -100 = all killed)
Details in all cases: 10 µM unless noted
HCT-15 colon = tested on: HCT-15 colon
HT29 colon = tested on: HT29 colon
SNB-75 CNS = tested on: SNB-75 CNS
SNB-19 CNS = tested on: SNB-19 CNS
U251 CNS = tested on: U251 CNS
PC-3 prostate = tested on: PC-3 prostate
SK-MEL-5 melanoma = tested on: SK-MEL-5 melanoma
UACC-62 melanoma = tested on: UACC-62 melanoma
LOX IMVI melanoma = tested on: LOX IMVI melanoma
SK-MEL-28 melanoma = tested on: SK-MEL-28 melanoma
SK-MEL-2 melanoma = tested on: SK-MEL-2 melanoma
EKVX NSCLC = tested on: EKVX NSCLC
SN12C renal = tested on: SN12C renal
UO-31 renal = tested on: UO-31 renal
TK-10 renal = tested on: TK-10 renal
ACHN renal = tested on: ACHN renal
CAKI-1 renal = tested on: CAKI-1 renal
A498 renal = tested on: A498 renal
CCRF-CEM leukemia = tested on: CCRF-CEM leukemia
MOLT-4 leukemia = tested on: MOLT-4 leukemia

Measured: growth

C[C@H](CCC(=O)NCc1ccc(C(=O)Nc2ccccc2N)cc1)[C@H]1CC[C@H]2[C@@H]3[C@@H](O)C[C@@H]4C[C@H](O)CC[C@]4(C)[C@H]3CC[C@]12C
inactive: HCT-15 colon 88.3% | HT29 colon 48.1% | SNB-75 CNS 91.5% | SNB-19 CNS 73.1% | U251 CNS 64.3% | PC-3 prostate 42.4% | SK-MEL-5 melanoma 63.3% | UACC-62 melanoma 36.7% | LOX IMVI melanoma 59.6% | SK-MEL-28 melanoma 63.6% | SK-MEL-2 melanoma 68.8% | EKVX NSCLC 69.4% | SN12C renal 69.5% | UO-31 renal 56.7% | TK-10 renal 54.8% | ACHN renal 92.9% | CAKI-1 renal 58.4% | A498 renal 59.5% | MOLT-4 leukemia 10.7%
active: CCRF-CEM leukemia 7.16%

NC(N)=Nc1ccc(Oc2cccc(Nc3ccc(Cl)cc3)c2)cn1
inactive: SNB-75 CNS 22.9% | SNB-19 CNS 23.8% | SK-MEL-5 melanoma 48.8% | UACC-62 melanoma 43.3% | SK-MEL-28 melanoma 49.4% | SK-MEL-2 melanoma 64.6% | EKVX NSCLC 16.1% | SN12C renal 12.3% | UO-31 renal 39.1% | TK-10 renal 50% | ACHN renal 30.9% | CAKI-1 renal 27.3%
active: HCT-15 colon -48.7% | HT29 colon 4.94% | U251 CNS -71.2% | PC-3 prostate -77.5% | LOX IMVI melanoma -96.9% | A498 renal -4.07% | CCRF-CEM leukemia -6.22% | MOLT-4 leukemia -12.8%

C#CCC#CCN1CCC[C@H]1C(=O)NCC(=O)OC
inactive: HCT-15 colon 102% | HT29 colon 104% | SNB-75 CNS 105% | SNB-19 CNS 98.9% | U251 CNS 103% | PC-3 prostate 98.4% | SK-MEL-5 melanoma 100% | UACC-62 melanoma 104% | LOX IMVI melanoma 94.4% | SK-MEL-28 melanoma 101% | SK-MEL-2 melanoma 99.8% | EKVX NSCLC 98.4% | SN12C renal 98.4% | UO-31 renal 98.5% | TK-10 renal 99.4% | ACHN renal 101% | CAKI-1 renal 102% | A498 renal 129% | CCRF-CEM leukemia 109% | MOLT-4 leukemia 107%

CS(=O)(=O)Nc1cc(-c2ccc3ncc(C#N)c(NCc4cccc(F)c4)c3c2)cnc1Cl
inactive: SNB-75 CNS 45.7% | SNB-19 CNS 11.9% | U251 CNS 10.3% | SN12C renal 15.4% | ACHN renal 10.1% | CCRF-CEM leukemia 15.1%
active: HCT-15 colon 5.75% | HT29 colon 9.57% | PC-3 prostate 4.17% | SK-MEL-5 melanoma -96.6% | UACC-62 melanoma -20.2% | LOX IMVI melanoma -55% | SK-MEL-28 melanoma 4.56% | SK-MEL-2 melanoma -63.4% | EKVX NSCLC -7.05% | UO-31 renal 2.87% | TK-10 renal -11% | CAKI-1 renal 4.52% | A498 renal -48.9% | MOLT-4 leukemia -10.6%

CC(C)(C)c1ccc(C(=O)Nc2sc3c(c2C(N)=O)CC/C(=N\O)C3)cc1
inactive: HCT-15 colon 10.4% | SNB-75 CNS 44.2% | SNB-19 CNS 26.7% | U251 CNS 17.9% | PC-3 prostate 18.7% | UACC-62 melanoma 12.7% | SK-MEL-28 melanoma 31.4% | EKVX NSCLC 25.9% | SN12C renal 21.5% | TK-10 renal 32% | ACHN renal 12.2% | CAKI-1 renal 12.7% | A498 renal 34.6% | CCRF-CEM leukemia 10.1% | MOLT-4 leukemia 15%
active: HT29 colon 5.87% | SK-MEL-5 melanoma -29.4% | LOX IMVI melanoma 3.93% | SK-MEL-2 melanoma -3.77% | UO-31 renal -33.7%

COCCNc1ccc2ncc(C#Cc3cncc(C(=O)Nc4ccc(CN5CCN(C)CC5)c(C(F)(F)F)c4)c3)n2n1
active: HCT-15 colon -22.7% | HT29 colon -22.6% | SNB-75 CNS -71.5% | SNB-19 CNS -12% | U251 CNS -38.2% | PC-3 prostate -25.3% | SK-MEL-5 melanoma -93.7% | UACC-62 melanoma -62.4% | LOX IMVI melanoma -87.8% | SK-MEL-28 melanoma -22.9% | SK-MEL-2 melanoma -90.5% | EKVX NSCLC -23.2% | SN12C renal -6.14% | UO-31 renal -40% | TK-10 renal -43.3% | ACHN renal 1.57% | CAKI-1 renal -40.3% | A498 renal -98% | MOLT-4 leukemia 5.84%
inactive: CCRF-CEM leukemia 11.2%

CCn1c(SCC(=O)Nc2cccc(C(=O)/C=C/c3ccc(Br)cc3)c2)nc2ccccc2c1=O
inactive: HCT-15 colon 65% | HT29 colon 85.4% | SNB-75 CNS 73.8% | SNB-19 CNS 85.9% | U251 CNS 88.7% | PC-3 prostate 83.4% | SK-MEL-5 melanoma 91.7% | UACC-62 melanoma 73.9% | LOX IMVI melanoma 41.9% | SK-MEL-28 melanoma 98.2% | SK-MEL-2 melanoma 106% | EKVX NSCLC 96.5% | SN12C renal 92.7% | UO-31 renal 71.9% | TK-10 renal 104% | ACHN renal 102% | CAKI-1 renal 90.7% | A498 renal 87.3% | CCRF-CEM leukemia 75% | MOLT-4 leukemia 98.3%

CCNC(=O)N1CCc2cc(OC)c(OCCc3ccc(OC)c(N)c3)cc2C1c1cc(C)c(C)cc1C (stereo not given)
inactive: HCT-15 colon 14.7% | HT29 colon 21.9% | SNB-75 CNS 22.1% | SNB-19 CNS 34.6% | U251 CNS 28.4% | PC-3 prostate 36.7% | SK-MEL-5 melanoma 27.7% | UACC-62 melanoma 23.1% | SK-MEL-28 melanoma 44.7% | SK-MEL-2 melanoma 33.2% | EKVX NSCLC 58.3% | SN12C renal 39.4% | UO-31 renal 38.4% | TK-10 renal 68% | ACHN renal 32.5% | CAKI-1 renal 30.1% | A498 renal 20% | CCRF-CEM leukemia 46.7% | MOLT-4 leukemia 32.3%
active: LOX IMVI melanoma 7.03%

Cn1ccnc1C(=O)/C=C/C=C/c1ccc(C(=O)Nc2ccc(F)cc2)cc1
active: HCT-15 colon -36.8% | HT29 colon 0.045% | U251 CNS -1.47% | LOX IMVI melanoma -65.7% | SN12C renal 1.94%
inactive: SNB-75 CNS 51.7% | SNB-19 CNS 39.6% | PC-3 prostate 41.8% | SK-MEL-5 melanoma 30.4% | UACC-62 melanoma 32.8% | SK-MEL-28 melanoma 39.7% | SK-MEL-2 melanoma 90.8% | EKVX NSCLC 33.4% | UO-31 renal 44.3% | TK-10 renal 61.2% | ACHN renal 21.9% | CAKI-1 renal 37.2% | A498 renal 62% | CCRF-CEM leukemia 10.3% | MOLT-4 leukemia 12.3%

CCN1CCN(Cc2cn(-c3ccc(S(N)(=O)=O)cc3)nn2)CC1
inactive: HCT-15 colon 104% | HT29 colon 102% | SNB-75 CNS 95.6% | SNB-19 CNS 105% | U251 CNS 109% | PC-3 prostate 97.8% | SK-MEL-5 melanoma 103% | UACC-62 melanoma 98.1% | LOX IMVI melanoma 102% | SK-MEL-28 melanoma 116% | SK-MEL-2 melanoma 115% | EKVX NSCLC 103% | SN12C renal 104% | UO-31 renal 94% | TK-10 renal 108% | ACHN renal 108% | CAKI-1 renal 96.5% | A498 renal 103% | CCRF-CEM leukemia 104% | MOLT-4 leukemia 104%

O=C(CN1CCN(c2cc(=O)n(-c3ccccc3)c3ccccc23)CC1)Nc1nc(-c2ccccc2)cs1
inactive: HCT-15 colon 25.2% | HT29 colon 73% | SNB-75 CNS 71.6% | SNB-19 CNS 85.2% | U251 CNS 59.2% | PC-3 prostate 32.5% | UACC-62 melanoma 63.9% | LOX IMVI melanoma 49.4% | SK-MEL-28 melanoma 71.2% | SK-MEL-2 melanoma 88.9% | EKVX NSCLC 45.5% | SN12C renal 82.1% | UO-31 renal 41.6% | TK-10 renal 97.7% | ACHN renal 63.8% | CAKI-1 renal 61.4% | A498 renal 66.2% | CCRF-CEM leukemia 39.6% | MOLT-4 leukemia 17.8%
active: SK-MEL-5 melanoma 5.29%

CCCC(=O)NC(c1cccnc1)c1cc(C(C)(C)C)c2cccnc2c1O (stereo not given)
inactive: HCT-15 colon 35.4% | HT29 colon 34% | SNB-75 CNS 37.4% | SNB-19 CNS 31.6% | U251 CNS 18.6% | PC-3 prostate 44.1% | LOX IMVI melanoma 20.3% | SK-MEL-28 melanoma 24.6% | SK-MEL-2 melanoma 30.5% | EKVX NSCLC 21.7% | SN12C renal 29.5% | UO-31 renal 13.6% | TK-10 renal 42.3% | ACHN renal 12.1% | CAKI-1 renal 16.2% | A498 renal 13.6% | MOLT-4 leukemia 14.2%
active: SK-MEL-5 melanoma -15.4% | UACC-62 melanoma 7.53% | CCRF-CEM leukemia 9.16%

CCn1c(SCC(=O)Nc2cccc(C(=O)/C=C/c3ccc(C)cc3)c2)nc2ccccc2c1=O
inactive: HCT-15 colon 49.2% | HT29 colon 65.8% | SNB-75 CNS 93.3% | SNB-19 CNS 81.2% | U251 CNS 80.1% | PC-3 prostate 60.7% | SK-MEL-5 melanoma 90% | UACC-62 melanoma 70.1% | LOX IMVI melanoma 37.6% | SK-MEL-28 melanoma 95.8% | SK-MEL-2 melanoma 108% | EKVX NSCLC 98.8% | SN12C renal 88% | UO-31 renal 58.9% | TK-10 renal 120% | ACHN renal 92.2% | CAKI-1 renal 80.2% | A498 renal 94.2% | CCRF-CEM leukemia 67.4% | MOLT-4 leukemia 88%

CCO/C=N/C1=C(C#N)C(c2ccc(F)cc2)c2sc3c(C)cccc3c2O1 (stereo not given)
active: HT29 colon 9.76% | SNB-75 CNS 8.13% | SK-MEL-5 melanoma 4.34% | LOX IMVI melanoma 9.65% | A498 renal -0.888%
inactive: HCT-15 colon 11.9% | SNB-19 CNS 18.2% | U251 CNS 21.8% | PC-3 prostate 14.5% | UACC-62 melanoma 12.8% | SK-MEL-28 melanoma 56.2% | SK-MEL-2 melanoma 42.7% | EKVX NSCLC 44.6% | SN12C renal 17.3% | UO-31 renal 27.9% | TK-10 renal 66.4% | ACHN renal 23.1% | CAKI-1 renal 28.4% | CCRF-CEM leukemia 21.1% | MOLT-4 leukemia 23.1%
